# Bioassay records (PubChem BioAssay)
# Rows were chosen to be rich in hits. Some 2.6% of all compounds tested hit in one or more screens of this group.
# Myeloid diff MLP: induction of myeloid progenitor differentiation, primary screen, cell-based, flow cytometry, MLPCN library; ER-HoxA9 myeloid progenitors, lysozyme-GFP differentiation; calls only at 10 µM; hit rate 1% among 360,000; AID 624256, 2012;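 active means normalized GFP-positive differentiation at or above the plate's own cutoff, the solvent-only control mean plus 3 SD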;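 further: cells exposed to compound for four days before flow analysis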
# IDE inh: human IDE inhibitors in live cells, primary screen, fluorescence polarization, HEK cells, FAbetaB substrate; Insulin-degrading enzyme (Homo sapiens), P14735; FAbetaB cleavage; inhibition, % at 5.59 µM; hit rate 0.41% among 320,000; AID 434962, 2010;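 active means percent inhibition above the average of all tested compounds plus 3 SD, set per screening campaign, cut at about 16% in these data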;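 further: IDE supplied by intact live HEK cells; FP after avidin binding of uncleaved biotin substrate so inhibition keeps polarization high; 0% = DMSO wells and 100% = 60 µM reference IDE inhibitor Ii1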
# CRFR2-BP antag: antagonists of CRF-BP/CRF-R2 complex, primary screen, cell-based, HEK293, calcium dye fluorescence, uHTS | CRF-induced calcium fluorescence | inhibition, % at 11.8 µM | hit rate 0.59% among 350,000 | AID 588475, 2011;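 active means inhibition of the ligand-induced calcium signal above about 50% at the single tested concentration, limit read from the data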
# TPT1 inh: Candida albicans TPT1 enzyme inhibitors, primary screen, biochemical, fluorescence polarization. tRNA 2'-phosphotransferase TPT1 (Candida albicans SC5314). recombinant caTPT1, FP RNA substrate dephosphorylation. inhibition, % at 5 µM. hit rate 0.81% among 300,000;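 active means inhibition above the mean of all tested compounds plus 3 SD, set per screening campaign, cut at about 24% in these data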;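 further: plate controls were DMSO alone for no effect and ferristatin control at 100 nM for full effect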
# CRFBP-R2 agonist: agonists of CRF-BP/CRF-R2 complex, primary screen, cell-based, HEK293, calcium dye fluorescence, uHTS; activation, % at 13.2 µM; hit rate 0.46% among 350,000; calcium dye fluorescence (FLIPR); percent of saturating CRF peptide response;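 active means activation of at least 50%, plus an integration ratio under a set limit after plate pattern correction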;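 further: plate controls were neutral control wells without compound for no effect and CRF at EC100 for full effect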
# IDE cell activ: human IDE activators in live cells, primary screen, fluorescence polarization, HEK cells, FAbeta-B substrate | FAbeta-B cleavage; 0% vehicle, 100% cell-free pure enzyme wells | Insulin-degrading enzyme (Homo sapiens), P14735 | activation, % at 5.96 µM | hit rate 0.073% among 340,000;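 active means activation above the mean of all tested compounds plus 3 SD, set per screening campaign, cut at about 17% in these data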
# * = called active by the depositor; i = inactive; u = inconclusive; x = no result given; + = active, no number.
SMILES,Myeloid diff MLP,IDE inh,CRFR2-BP antag,TPT1 inh,CRFBP-R2 agonist,IDE cell activ
CCN(CC)c1ccc(/C=C/c2nc3ccccc3s2)cc1,x,11.6,x,177.9*,x,x
Clc1ccc(Cn2cccn2)cn1,i,1.2,8.8,-2.8,-3.6,-2.2
Cc1ccc(NCc2nnc(SCC(=O)NNC(=O)Cc3ccccc3)n2C)cc1,+,-2.6,-5.6,-4.5,-0.2,2.0
N#C/C(=C\c1ccc(C(=O)O)cc1)c1nc2sc3c(c2c(=O)[nH]1)CCCC3,i,x,-13.3,x,15.4,-7.0
Cc1cnc(C(=O)OCC(=O)C23CC4CC(CC(C4)C2)C3)cn1,+,4.7,-5.8,-0.7,1.0,5.7
Cc1c(NC(=O)COC(=O)Cc2ccc(F)cc2)c(=O)n(-c2ccccc2)n1C,i,0.7,-10.4,1.4,-2.3,8.0
O=C(O)CN1C(c2ccccc2O)Nc2ccc(Br)cc2C1c1ccccc1 (centres undefined),i,x,63.3*,x,-1.7,x
CCOc1ccc(-n2c(SCC(=O)Nc3ccc(CC)cc3)nc3n[nH]c(C)c3c2=N)cc1,+,-4.0,12.6,1.3,-1.9,2.4
COc1ccc(C(=O)c2sc3nc(C)cc(-c4cccs4)c3c2N)cc1,i,x,-69.9,x,66.9*,-6.2
Cc1ccc(S(=O)(=O)N2CCCC2)cc1C(=O)NCCN1CCOCC1,i,4.9,-13.7,-1.1,3.6,-1.3
CN(C)c1ccc([C@@H]2[C@@H]([N+](=O)[O-])[C@H]3C=Cc4ccccc4N3[C@H]2C(=O)c2ccc(Cl)cc2)cc1,i,7.1,-45.9,82.2*,25.0,-14.7
Cc1nc(NC(=O)c2cccnc2Cl)sc1C,i,2.7,2.1,3.3,-0.9,0.1
O=C(Cc1ccc(Br)cc1)OCC(=O)c1ccc[nH]1,i,6.9,13.9,x,0.6,1.0
CC(C)=CC(=O)Nc1nc2ccc([N+](=O)[O-])cc2s1,+,x,-61.5,x,1.2,7.2
CN(c1ccccc1)c1ccc(/C=C(\CCC(=O)O)c2nc3ccccc3s2)cc1[N+](=O)[O-],i,1.9,51.7*,-0.1,-1.8,-0.2
CC(C)CSc1nnc2[nH]c(=O)cc(N)n12,i,2.1,96.0*,-0.9,1.0,4.6
Cn1c(SCC(=O)Nc2ccc3c(c2)n(C)c(=O)n3C)nnc1-c1ccncc1,i,15.8,3.0,-1.6,0.9,-20.0
CN(C)CCCN1C(=O)c2cccc3c([N+](=O)[O-])ccc(c23)C1=O,u,1.6,80.9*,-25.5,56.0*,1.9
C=CCCC(=O)N1C[C@H]2CON(C)[C@H]2C[C@H]1c1cccc(N2CCOCC2)c1,i,x,-8.1,x,-1.0,x
O=C(c1ccccc1)C1C(c2ccccc2)C1[N+](=O)[O-] (centres undefined),i,1.6,7.6,0.2,-2.9,-4.5
CN1CC=C2C(C#N)=C(N)C(C#N)(C#N)[C@H](c3cccs3)[C@H]2C1,i,11.5,-67.0,-53.5,52.9*,4.0
COc1cccc(C2CC(c3cccs3)=NN2C(=S)Nc2ccccc2)c1OC (centres undefined),i,6.4,80.9*,3.0,2.7,-2.3
O=C1NC[C@@H](CCCCN2C[C@H](Cc3ccc(O)cc3)N(CCc3ccc(O)cc3)C(=O)C2=O)N(CCc2ccccc2)C1=O,i,x,x,x,x,x
Cc1ccc(/C=N/n2c(-c3cccc(Cl)c3)n[nH]c2=S)o1,i,-6.9,83.0*,0.0,0.4,x
O=C(c1ccc(N2CCNCC2)cc1)c1cccnc1,i,5.6,61.8*,0.7,-2.8,5.6
Cc1ccc(S(=O)(=O)NCCC(=O)Nc2ccncc2)cc1C,i,-4.6,5.0,3.3,2.0,0.1
COc1cccc(CN(C)C(=O)c2cccc(S(=O)(=O)N3CCN(c4ccccc4)CC3)c2)c1OC,i,x,116.7*,x,-0.4,0.7
COc1ccc(CC(=O)N2CCN(c3ccccc3F)CC2)cc1OC,i,3.3,9.9,-2.0,1.5,-4.0
O=C(NC1CCCC1)C1CCC(CNS(=O)(=O)c2ccc(F)cc2)CC1 (centres undefined),i,3.6,88.9*,0.7,-1.6,-3.2
CCCn1c(N)c(Sc2ccccc2[N+](=O)[O-])c(=O)n(CCC)c1=O,i,4.4,-0.8,-3.1,0.9,-6.6
